High-throughput results deposited in PubChem by Center for Chemical Genomics, University of Michigan.
Dicer inh – inhibitors of human Dicer processing of pre-microRNA | Q9UPY3 | cat-ELCCA pre-miR-21 Dicer processing, chemiluminescence; active compounds read high | z-score at 25 µM | 47,000 tested, 6% active; in the data active means z-score above about 3, passing the limit was not always enough;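 further: plate controls were vehicle for no effect and no enzyme for full effect; higher signal means more uncleaved substrate so more Dicer inhibition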
Numbers without * were called inactive. The entries come from a sample that favours hits as a whole.

SMILES | Dicer inh
CC1(C)Cc2c(sc3[nH]c(=O)n(CC(=O)O)c(=O)c23)CO1 | 3.9*
COc1ccc(Cl)cc1CNCCSc1nnnn1C | -0.26
O=C(O)c1ncc(C(F)(F)F)cc1Cl | 1.2
Cc1ccc(N2C(=O)C3C4C=CC(CO)(O4)C3C2=O)cc1Br (centres undefined) | -0.21
CN(C)c1cccc2c(S(=O)(=O)N3CCCCC3)cccc12 | 54
FC(F)(F)c1ccc(CSc2ncc(-c3ccc(Cl)cc3)o2)cc1 | 0.01
CCOc1ccccc1NC(=O)Nc1ccc(OC)nc1 | 3.8*
Cc1c(S(=O)(=O)Nc2ccccc2C(=O)NCC2CC2)sc2ccc(Cl)cc12 | -0.69
COc1cc(C2C(C(=O)OC(C)C)=C(C)NC3=C2C(=O)CCC3)ccc1OCc1ccccc1 (centres undefined) | -0.64
Cc1cc(NC(=O)CCC(=O)O)n(C)n1 | 0.37
Cc1ccc(NC(=O)CSCC(O)C(F)(F)F)c(Cl)c1 (centres undefined) | -0.57
CCOc1cc(/C=C2\N=C(SCC)SC2=O)cc(Br)c1OC(C)=O | 0.98
NC(=O)c1nn2c(c1Br)NC(c1ccccc1)CC2C(F)(F)F (centres undefined) | 3.8*
CCCc1c(C)c(C#N)c2nc3ccccc3n2c1NCCCN1CCOCC1 | -1.7
O=C(Cn1cnc([N+](=O)[O-])n1)OCCCc1ccccc1 | 3.5*
COc1cccc(N2CC(=O)N(NC(=O)NC3CCCCC3)CC2=O)c1 | 2.8
Cc1cccc(Cc2c(C)[nH]c3[nH]n(-c4ccccc4)c(=O)c3c2=O)c1 | -5.1
Cn1c(-c2ccc(F)cc2)cnc1NCc1ccccc1F | 1.6
CN(C)c1ccc(NC(=O)c2cc3n(n2)C(C(F)(F)F)CC(c2ccco2)N3)cc1 (centres undefined) | 1.6
Cc1nnc(N2C(=O)c3oc4ccccc4c(=O)c3C2c2ccccc2F)s1 (centres undefined) | -1.4
CN(Cc1ccccc1)C(=O)c1ccc([N+](=O)[O-])o1 | 3*
COc1ccc(CN2CCN(Cc3cc(Br)ccc3OC)CC2)cc1 | 0.33
CCOc1cc(C)c(Cl)cc1S(=O)(=O)n1cc(C)nc1CC | 2.7
O=C1c2ccccc2C(=O)C1(c1ccccc1)[N+](=O)[O-] | 3.1*
Cc1cc2n(n1)C(c1ccccc1F)Nc1c(C)cccc1-2 (centres undefined) | 0.62
SMILES | Dicer inh
O=C(O)C1C2C=CC3(CN(CCc4ccccc4)C(=O)C13)O2 (centres undefined) | -0.96
C=CCN(c1nc(C)c(Br)c(OC)n1)S(=O)(=O)c1ccc(C)cc1 | 3.6*
Cc1c(C)c(C)c(S(=O)(=O)Oc2ccc(Cl)c(Cl)c2)c(C)c1C | 0.31
CSc1nc2ccc(NC(=O)c3ccc4snnc4c3)cc2s1 | 0.84
Cn1c(=O)[nH]c(=O)c2c1nc(NCCO)n2CC(O)COc1ccccc1 (centres undefined) | 0.01
O=C(NN(Cc1c(F)cccc1Cl)c1ccccc1)C(Cl)(Cl)Cl | -2
c1csc(CNc2nc3ccccc3n2CCN2CCCCC2)c1 | -0.42
CC1(C)OC(=O)C2(C(=O)O1)C1C3C4CC5C6C4C1C6C2C53 (centres undefined) | 0.94
CCOC(=O)C1C2C=CC3(CN(c4ccc(Cl)c(F)c4)C(=O)C13)O2 (centres undefined) | -0.1
Nc1ccc(-c2nc3ccc(-c4nc5ccccc5o4)cc3[nH]2)cc1 | 6.5*
Cc1ccc(C2Nn3c(C)nnc3SC2C(=O)N2CCCCC2)cc1 (centres undefined) | -0.44
Cc1ccc(S(=O)(=O)CC2CSc3nc(N)cc(=O)n32)cc1 (centres undefined) | -0.98
Cc1cc(NC(=O)c2ccc(Cl)cc2Cl)n(C(C)(C)C)n1 | 1.2
CCOc1cc(C2/C(=C(/O)c3ccc(C)cc3)C(=O)C(=O)N2CC(C)O)ccc1O (centres undefined) | -1.3
COC(=O)Cn1cc(C(=O)C2CCCCC2)c2ccccc21 | -0.91
c1ccc2cc3[nH]c(CN4CCOCC4)nc3cc2c1 | -0.55
Clc1ccc(-c2nc3cc(NCc4cccs4)ccc3o2)cc1 | -0.22
O=C(COc1ccc(F)cc1)Nc1ccc(-n2cnnn2)cc1 | 0.01
Cc1cn2c3ccccc3n(CCN3CCCC3)c2n1 | 0.49
N#Cc1c(-c2cccnc2)[nH]c(=S)[nH]c1=O | -0.38
COc1cc(CO)ccc1Oc1nc([N+](=O)[O-])nn1Cc1ccccc1F | 0.54
CCc1nnc2c3c4c(sc3ncn12)CC(C)CC4 (centres undefined) | -0.79
COc1ccccc1N1CCN(S(=O)(=O)c2cccc3ccccc23)CC1 | 3.3*
Oc1ccc2ccccc2c1CN1CCN(c2ccc(F)cc2)CC1 | -3.4
O=C(Cn1c(=O)sc2ccccc21)Nc1cccc(Cl)c1 | 0.05
SMILES | Dicer inh
Cc1c(C)c(C)c(C(=O)c2ccc(Cl)cc2)c(C)c1C | 0.14
CC(C)CNC(=O)Cn1nc(C(F)(F)F)c2c1CCCC2 | 1.1
O=C(c1cc2ccccc2o1)N1CC=C(c2ccccc2)CC1 | 0.19
O=c1[nH]nc(Sc2ncccc2C(F)(F)F)n1-c1ccccc1C(F)(F)F | 1.9
CS(=O)(=O)c1ccc2nc(NC(=O)c3cc4ccccc4o3)sc2c1 | 4.2*
S=C(NCc1csc2ccccc12)NCC1CC1 | 4*
CCNc1c2c(nc3ccccc13)CC(C)(C)CC2=O | 3*
COc1ccc(C(c2c[nH]c3ccccc23)c2c[nH]c3ccccc23)cc1O | 2.9
Cc1ccc(C(=O)CC2(O)C(=O)N(C)c3ccc(Cl)cc32)cc1 (centres undefined) | 1
CCOC(=O)N1CCc2c(sc3c2C(=O)NC(c2ccccc2Cl)N3)C1 (centres undefined) | -1.1
COc1ccc(OC(C)c2nc(-c3ccc(OC)cc3)no2)cc1 (centres undefined) | 0.76
Cn1c(=O)c2c(nc(NCc3ccco3)n2C)n(C)c1=O | -2.1
C=CCN/C(SC)=C(\C#N)S(=O)(=O)c1ccc(Cl)cc1 | -4.3
Cc1c(CN2CCc3ccccc3C2)sc2ccccc12 | 4.8*
CN(NC(=O)c1ccc(Cl)cc1)c1ncc(Cl)cc1C(F)(F)F | 3
Oc1sc(-c2ccccc2)cc1C=NCCN=Cc1cc(-c2ccccc2)sc1O | 0.11
Cc1cc2n(n1)C(c1ccc(Cl)cc1)Nc1c(C)cccc1-2 (centres undefined) | 3.8*
COc1ccc(-c2cc(-c3ccccc3O)[nH]n2)cc1 | 4.6*
N#CC1=C(SCc2ccccc2)NC(=O)CC1c1ccccc1 (centres undefined) | 2.3
O=C1C(=O)N(CCCN2CCOCC2)C(c2ccc(Cl)cc2)/C1=C(\O)c1ccc(F)cc1 (centres undefined) | -0.47
CCCCN1C(=O)C2(/C(=C(/O)c3ccc(C)cc3)C(=O)C(=O)N2CCCN(C)C)c2ccccc21 (centres undefined) | 1.8
CC1CCc2c(sc3nnn(CC(=O)Nc4ccc(Br)cc4)c(=O)c23)C1 (centres undefined) | -1.1
COc1ccc(C2Oc3ccccc3C3CC(c4ccccc4O)=NN32)cc1OC (centres undefined) | 4.8*
CCn1ccc2cc(OC)ccc2c1=S | 0.07
O=C(Oc1cc(=O)oc2c1c(=O)n1c3c(cccc23)CC1)c1ccco1 | -0.23
SMILES | Dicer inh
CC1CCC(C(C)C)C(OCC(O)CN2CC(C)OC(C)C2)C1 (centres undefined) | -0.41
NC(=O)c1cccc2c1-c1ccccc1C2=O | 1.1
Cc1cc(C)nc(N2N=C(c3ccccc3)CC2=O)n1 | -2.6
CC(C)C(=O)N(c1ccc2oc(=O)sc2c1)S(=O)(=O)c1ccccc1 | 2.6
COc1ccc(C2CC(=O)C3=C(C2)Nc2ccccc2NC3c2ccc(Cl)cc2)cc1OC (centres undefined) | 2.4
c1cc(CN2CCN(Cc3ccncc3)CC2)ccn1 | 11
CCSC1=N/C(=C\c2c(C)nn(-c3ccccc3)c2Cl)C(=O)S1 | 0.14
